Source: PubChem BioAssay
In the library only some 18% were active in any assay of this set; here they are far more common.
DT40 TDP1 CPT: qHTS for Inhibitors of human tyrosyl-DNA phosphodiesterase 1 (TDP1): qHTS in cells in presence of CPT; Potency, µM (series often up to 46.2 µM), most hits filed as inhibitors; chicken DT40 Tdp1-/-;hTDP1 cells + 20 nM CPT, ATP luminescence, 48 h; 420,000 compounds, 12% hits; also: nearly all actives have a fitted effect of over 55% in size
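Chicken DT40 Tdp1-/- cells complemented with human TDP1, 400 cells/well, exposed to compounds plus 20 nM camptothecin for at least 48 h at 37 C; viability read as ATP content by CellTiter-Glo luminescence.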
TGFb inhibitor: qHTS for Inhibitors of TGF-b | Potency, µM (top dose mostly 46.1 µM), most hits filed as inhibitors | HepG2 CAGA-GFP TGF-b/SMAD3 reporter, GFP fluorescence, 18 h; TGF-beta stimulated, 500 pg/mL final | AID 588855, 2011 | 410,000 compounds, 1.2% hits; also: nearly all actives have a fitted effect of over 65% in size
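Per well, imaged GFP fluorescence of HEPG2 CAGA-GFP cells gives the signal; cells get compound, then TGF-beta (500 pg/mL final), 18 h at 37 degrees C; %Activity versus -TGF-beta and +DMSO controls.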
TDP1 inh: qHTS Assay for Inhibitors of Tyrosyl-DNA Phosphodiesterase (TDP1). Potency, µM (titrated, usually from 130 µM), hits mostly inhibitors. 350,000 compounds, 0.28% hits. recombinant TDP1, AlphaScreen DNA substrate cleavage; also: nearly all actives have a fitted effect of over 40% in size
Target sequence (Q9NUW8 whole entry, looked up): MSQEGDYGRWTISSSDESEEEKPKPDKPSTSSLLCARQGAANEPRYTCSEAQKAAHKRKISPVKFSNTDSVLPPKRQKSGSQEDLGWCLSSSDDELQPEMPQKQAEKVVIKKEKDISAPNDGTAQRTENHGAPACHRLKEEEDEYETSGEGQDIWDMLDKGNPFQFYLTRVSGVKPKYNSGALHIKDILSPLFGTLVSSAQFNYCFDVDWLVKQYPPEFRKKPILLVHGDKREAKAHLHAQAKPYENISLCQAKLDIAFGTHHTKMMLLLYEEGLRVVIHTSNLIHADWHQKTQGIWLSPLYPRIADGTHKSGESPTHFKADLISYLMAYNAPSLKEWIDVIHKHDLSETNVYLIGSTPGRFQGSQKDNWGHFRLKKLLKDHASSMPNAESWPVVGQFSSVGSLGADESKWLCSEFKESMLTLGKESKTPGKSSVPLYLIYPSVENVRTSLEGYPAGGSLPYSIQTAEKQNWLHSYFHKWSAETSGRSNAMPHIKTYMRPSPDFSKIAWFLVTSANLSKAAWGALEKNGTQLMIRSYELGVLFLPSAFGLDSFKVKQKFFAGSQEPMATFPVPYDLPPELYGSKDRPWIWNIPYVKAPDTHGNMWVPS
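Recombinant human Tdp1 (E. coli-expressed, 1 nM final) preincubated with compounds 15 min at room temperature, then 5'-biotin/3'-phosphotyrosine-FITC DNA substrate (15 nM final) added for 5 min. AlphaScreen beads (10 ug/ml final) added 10 min; cleavage lowers signal.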
TDP1 cell noCPT: qHTS for Inhibitors of human tyrosyl-DNA phosphodiesterase 1 (TDP1): qHTS in cells in absence of CPT | DT40 Tdp1-/- hTDP1 cells, no CPT, ATP luminescence, 48 h | Potency, µM (series often up to 46.2 µM), most hits filed as inhibitors | 420,000 compounds, 15% hits | AID 686978, 2013; also: nearly all actives have a fitted effect of over 55% in size
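DT40 Tdp1-/-;hTDP1 cells, no CPT (DMSO vehicle only), 400 cells/well; compounds pin-transferred; ≥48 hr, 37 °C; CellTiter-Glo 30 min RT dark, luminescence read.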
HepG2 tox: qHTS for Inhibitors of TGF-b: Cytotox Counterscreen | HepG2 CAGA-GFP viability, ATP luminescence, 18 h | Potency, µM (doses to about 46.1 µM), actives largely listed as cytotoxic | 410,000 compounds, 0.76% hits
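HepG2 CAGA-GFP cells (1000/well, DMEM with 1% FBS) received compound, then TGF-beta at 500 pg/mL final, and were incubated 18 hours at 37 degrees C. Viability was read by CellTiter-Glo luminescence. Media-only wells were set as complete cell-killing and DMSO as no toxicity.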
IL1B secr inh: qHTS for Inhibitors of Inflammasome Signaling: IL-1-beta AlphaLISA Primary Screen; THP-1 LPS/ATP IL-1B secretion, AlphaLISA, 16 h; stronger effect = lower value; activity change, % at 57.5 µM; 360,000 compounds, 4.7% hits; AID 743279, 2014; in the data active = activity change below about -50%; inconclusive = mostly about -30% to -49%
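Secreted IL-1B measured by AlphaLISA bead assay after 16 h compound exposure of THP-1 cells; compounds (final up to 57.5 uM) added 1 h before LPS (250 ng/mL) and ATP (1.25 mM) stimulation; lower signal means less secretion.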
Numbers stand for hits; i = inactive; ? = inconclusive; nt = not tested or not shown; [ ] = another dose, or the depositor's remark. Unless noted, calls follow the shape of the dose curve; as a rule, active = well fitted curve in the direction sought with a large enough effect; inconclusive = small, poorly fitted or top-dose-only effect, or another doubt; inactive = no such curve, though single readings can be large; an effect the other way counts as inactive or inconclusive.

SMILES	DT40 TDP1 CPT	TGFb inhibitor	TDP1 inh	TDP1 cell noCPT	HepG2 tox	IL1B secr inh
O=C1CC(=O)N(C2CCCCC2)C(=O)N1c1ccccc1S(=O)(=O)Oc1ccccc1	i	i	nt	i	i	i
COc1ccc(CN2Cc3ccccc3OC(c3ccccc3OC)C2)c(O)c1 (configuration not stated)	i[9.04 µM]	nt	nt	?	nt	nt
O=C(CCc1ccccc1)Nc1ccccc1C(=O)NCc1ccco1	i	i	i	?	i	i
COc1cccc(Nc2cc(C)c3ccccc3n2)c1	i	i	nt	?	i	-55
O=C(COC(=O)c1ccc(NS(=O)(=O)c2cccs2)cc1O)NCc1ccccc1	4.61µM	i	i	3.26µM	i	i
COc1ccc(C(=O)NCCS(=O)(=O)N(C)C2CCCCC2)cc1	i	i	i[0.505 µM]	i	i	i
CCC1(C2CCN(C(=O)c3ccccc3C(C)=O)CC2)NC(=O)N(CCc2scnc2C)C1=O (configuration not stated)	i	nt	nt	i	nt	nt
CCN(CCCNC(=O)c1nn(-c2ccc(OC)cc2)c(=O)c2c1c1ccccc1n2C)c1ccccc1	i	i	i	i	i	nt
Cc1ccc(N2CCN(C(=O)c3c(C)oc4ncn(C)c(=O)c34)CC2)c(C)c1	i	i	i	i	i	nt
COc1cc(/C=N/n2cnc3scc(-c4cccs4)c3c2=O)cc(OC)c1OC	4.6µM	i	i	2.9µM	i	i
O=C(Nc1cccc(Cl)c1)Nc1nc(-c2ccc(Cl)cc2)cs1	12µM	?	i	16µM	i	i
CCOC(=O)CNC(=O)N1CCCC(Cc2ccccc2)(C(=O)OCC)C1 (configuration not stated)	i	i	nt	?	i	i
CCCNC(=O)C1(C)CCN(Cc2csc3ccccc23)C1 (configuration not stated)	?	i	nt	?	i	i
Cn1c(=O)c2nc(NCc3ccccc3)sc2n(C)c1=O	?	i	nt	?	i	i
CCCCc1nc2cc(Cl)ccc2o1	i	i	i	i	i	i
CC(C)(C)NS(=O)(=O)c1ccc(NC(=O)c2cc(-c3ccccc3)nc3ccccc23)cc1	?	i	i	i	i	i
COc1ccc(C[C@H]2CN3C(=NC[C@@H]3C(C)C)N2CCNC(=O)c2ccc(C)c(Br)c2)cc1	9.2µM	?	i	8.2µM	i	-63
COc1ccc(OCCn2c(N)nc3ccccc32)cc1	?	i	nt	23.1µM	i	i
COc1ccc(C(=O)N2N=C3CC(C)(C)OCC3C2c2ccccc2)cc1 (configuration not stated)	i	i	i	i	i	i
O=C(Nc1ccc(Cl)c(Cl)c1)Nc1nnc(-c2ccncc2)s1	3.3µM	?	nt	3.7µM	i	i
CC1=C(C(=O)Nc2cccc(C(F)(F)F)c2)C(c2ccccn2)n2ncnc2N1 (configuration not stated)	i	i	i	i	i	nt
Cc1ccc(NS(=O)(=O)c2ccc(C(=O)N3CCN(c4ncccn4)CC3)cc2)cc1	?	i	i	7.3µM	i	i
CCC(CC)N=C1NS(=O)(=O)c2cc([N+](=O)[O-])ccc21	?	i	i	20.6µM	i	i
Cc1c2c(cc3c1[nH]c1ccccc13)C=NCC2	?	i	nt	23µM	i	-73
C[C@H](O)C#Cc1cnc2c(c1)C(=O)N([C@H](C)CO)C[C@@H](C)[C@H](CN(C)C(=O)Nc1ccc(C(F)(F)F)cc1)O2	11.6µM	i	nt	7.31µM	i	?
CCOC(=O)c1c(CSC(=N)N)n(-c2ccccc2)c2cc(Br)c(OC(C)=O)cc12	?	?	i	18.4µM	i	nt
